From PubChem BioAssay (NCI)
Compounds without any hit were thinned out: in the full panel of roughly 79,000, 15% have a hit. Values without a mark were called inactive. The source made the active and inactive calls. Cut-off read from the data, not from the text of the source: active = growth inhibition above about 70%; inactive = the rest. *1 amine or outer side, *2 acyl side, *3 side chain or, on linkers, in order; H or OH if unused. Where a SMILES comes first, the peptide text is derived from it. [ ]: non-standard residue; d: D form. The star is where a group is joined. X5 = CCC(=O)CC1CC(C)CC(C(=O)[*:2])N1[*:1]; X4 = CCCCCCCCC(C)C(=O)*; Aib = CC(C)(N)C(=O)O; X6 = CC(CN(C)CCO)N*

Key:
[1] = NCI Yeast Anticancer Drug Screen. Data for the rad50 strain (AID 155);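 note: 0% = growth of vehicle-only cultures of the same strain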; conditions: S. cerevisiae rad50 strain growth inhibition, hits give high values
Method in brief: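 A DNA repair-deficient yeast mutant serves as the test organism; compound-induced growth inhibition is calculated against vehicle-treated cells.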

[2] = NCI Yeast Anticancer Drug Screen. Data for the mec2-1 strain (AID 157); conditions: S. cerevisiae mec2-1 strain, hits give high values
Method in brief: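 Vehicle-treated cultures served as reference for growth inhibition of compound-exposed mec2-1 yeast.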

[3] = NCI Yeast Anticancer Drug Screen. Data for the sgs1 mgt1 strain (AID 161);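 note: 0% = growth of cultures given vehicle only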; conditions: S. cerevisiae sgs1 mgt1 strain, hits give high values
Method in brief: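 Read-out: growth inhibition vs vehicle controls. Cells: mutant yeast strain deficient in DNA damage repair.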

[4] = NCI Yeast Anticancer Drug Screen. Data for the cln2 rad14 strain (AID 165);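 note: 0% = growth equal to vehicle treated cultures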; conditions: S. cerevisiae cln2 rad14 strain, hits give high values
Method in brief: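 Each compound was tested on cln2 rad14 yeast. Inhibition of growth was calculated against vehicle-exposed controls.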

[5] = NCI Yeast Anticancer Drug Screen. Data for the bub3 strain (AID 167); conditions: S. cerevisiae bub3 mutant strain, hits give high values
Method in brief: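 Inhibition values come from growth of compound-treated mutant yeast normalised to vehicle-treated controls.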

[6] = NCI Yeast Anticancer Drug Screen. Data for the mlh1 rad18 strain (AID 175); conditions: S. cerevisiae mlh1 rad18 strain growth inhibition, hits give high values
Method in brief: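 Vehicle-treated cultures served as the reference for growth inhibition in a yeast strain carrying DNA damage repair alterations exposed to each compound.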

[7] = at 5.0 µM (retest, dose inferred, filed as 0.5)
[8] = at 50.0 µM (retest, dose inferred, filed as 5.0)

| SMILES | growth inhibition [1, 7] | growth inhibition [1, 8] | growth inhibition [2, 7] | growth inhibition [2, 8] | growth inhibition [3, 7] | growth inhibition [3, 8] | growth inhibition [4, 7] | growth inhibition [4, 8] | growth inhibition [5, 7] | growth inhibition [5, 8] | growth inhibition [6, 7] | growth inhibition [6, 8] | growth inhibition ([1]; at 50.0 µM) | growth inhibition ([6]; at 50.0 µM) | growth inhibition ([2]; at 50.0 µM) | growth inhibition ([4]; at 50.0 µM) | growth inhibition ([5]; at 50.0 µM) | growth inhibition ([3]; at 50.0 µM) |
| --- | --- | --- | --- | --- | --- | --- | --- | --- | --- | --- | --- | --- | --- | --- | --- | --- | --- | --- |
| CC(O)C(=O)NCCc1ccccc1 (stereo not drawn) | 8% | 4% | -3% | -2% | -1% | 1% | 2% | 3% | -1% | -2% | 4% | 10% | – | – | – | – | – | – |
| Oc1ccc2ccccc2c1N=Nc1nccs1 | 27% | 69% | – | – | 98% (active) | 90% (active) | 74% (active) | 86% (active) | 96% (active) | 85% (active) | 36% | 77% (active) | 82.8% (active) | 77.8% (active) | – | – | – | – |
| CCOc1ccc(NC(=O)/C(=N\N)C(C(=O)OC)c2nc3ccc(Cl)cc3[nH]c2=O)cc1 (stereo not drawn) | -14% | -17% | -1% | -10% | – | – | -25% | -8% | -6% | 5% | -7% | -8% | -12.9% | -1.5% | -13.1% | 80.2% (active) | -26.5% | – |
| CCCCCCCCC(C)C(=O)N1CCCC1C(=O)N1C(CC(=O)CC)CC(C)CC1C(=O)NC(C)C(=O)NC(C)(C)C(=O)NC(C)(C)C(=O)NC(C(=O)NC(C)C(=O)NC(C)(C)C(=O)NC(C)(C)C(=O)NC(C)CN(C)CCO)C(C)CC (stereo not drawn) (X4-P[X5]A[Aib][Aib]IA[Aib][Aib]-X6; configuration not given here) | 98% (active) | 100% (active) | 99% (active) | 100% (active) | – | – | 99% (active) | 99% (active) | 99% (active) | 99% (active) | 99% (active) | 99% (active) | 91.6% (active) | 89.7% (active) | 93.5% (active) | 90.9% (active) | 92.4% (active) | – |
| COc1cc(NC(=O)C2=C(C)NC(C)=C(C(=O)Nc3cc(OC)c(Cl)cc3OC)C2c2cccc([N+](=O)[O-])c2)c(OC)cc1Cl | -24% | 96% (active) | 5% | 97% (active) | – | – | -31% | 96% (active) | 27% | 97% (active) | -14% | 96% (active) | 96.7% (active) | 96.9% (active) | 76.3% (active) | 95.8% (active) | 95.5% (active) | – |
| COc1ccc2c(c1)c(CC(=O)O)c(C)n2C(=O)c1ccc(Cl)cc1 | -1% | 37% | – | – | 2% | 54% | 1% | 32% | 1% | 30% | -1% | 39% | 82.2% (active) | 72% (active) | – | 80.7% (active) | 51.1% | 88.7% (active) |
| CCCOC1N(c2ccc(C)cc2)NC(=O)C1(C)C (stereo not drawn) | 86% (active) | 95% (active) | 82% (active) | 94% (active) | 33% | 96% (active) | 50% | 95% (active) | 49% | 93% (active) | 65% | 99% (active) | 83% (active) | 68.1% | 56.6% | – | – | – |
| CNc1ncnc2nc(C)[nH]c12 | 0% | 20% | -3% | 3% | 0% | 16% | 2% | -4% | 1% | 2% | -13% | 16% | – | – | – | – | – | – |
| COc1cc(/C=C/c2ccnc3ccccc23)cc(OC)c1OC | 30% | 59% | 34% | 68% | – | – | 25% | 45% | 43% | 92% (active) | 45% | 81% (active) | 43.4% | 22.2% | 79.3% (active) | 65.3% | 72.6% (active) | – |
| Fc1cccc(F)c1C1SCc2nc3cc4ccccc4cc3n21 (stereo not drawn) | 35% | 83% (active) | 24% | 66% | – | – | 27% | 31% | 30% | 75% (active) | – | – | 23.1% | – | 56.3% | 80.1% (active) | 80.2% (active) | – |
| C/C(=N\NC(=S)N(C)C)c1ccccn1 | 94% (active) | 98% (active) | 92% (active) | 99% (active) | 93% (active) | 99% (active) | 91% (active) | 97% (active) | 95% (active) | 99% (active) | 95% (active) | 98% (active) | – | – | – | 89.3% (active) | 88.7% (active) | 88.6% (active) |
